Reference: PubChem BioAssay (NCI)
About 83,000 compounds went through this panel and 20% of them were active in at least one assay; those are over-represented in the sample as a whole.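 Testing used 96-well plates and a 48-hour single-concentration exposure. Example: -40 means 40% of the starting cells died.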 Calls of active or inactive are those of the source. How the source made its calls: active means growth percent below 10; inactive means the rest.

Legend:
Experiment in all cases: NCI-60 one-dose screen, 48 h (100 = growth as untreated, 0 = no growth, -100 = all killed)
Conditions in all cases: 10 µM
EKVX NSCLC = test system: EKVX NSCLC
SN12C renal = test system: SN12C renal
UO-31 renal = test system: UO-31 renal
TK-10 renal = test system: TK-10 renal
ACHN renal = test system: ACHN renal
CAKI-1 renal = test system: CAKI-1 renal
A498 renal = test system: A498 renal
CCRF-CEM leukemia = test system: CCRF-CEM leukemia
MOLT-4 leukemia = test system: MOLT-4 leukemia
SR leukemia = test system: SR leukemia
RPMI-8226 leukemia = test system: RPMI-8226 leukemia
OVCAR-8 ovarian = test system: OVCAR-8 ovarian
OVCAR-5 ovarian = test system: OVCAR-5 ovarian
OVCAR-4 ovarian = test system: OVCAR-4 ovarian
SK-OV-3 ovarian = test system: SK-OV-3 ovarian
IGROV1 ovarian = test system: IGROV1 ovarian
OVCAR-3 ovarian = test system: OVCAR-3 ovarian
HS 578T breast = test system: HS 578T breast
NCI/ADR-RES ovarian = test system: NCI/ADR-RES ovarian
T-47D breast = test system: T-47D breast

Measured: growth

O=C(O)C(SC(C(=O)O)c1ccccc1)c1ccccc1 (configuration not stated)
inactive: EKVX NSCLC 104% | SN12C renal 99.9% | UO-31 renal 87.6% | TK-10 renal 106% | ACHN renal 104% | CAKI-1 renal 91.8% | A498 renal 107% | CCRF-CEM leukemia 97.8% | MOLT-4 leukemia 103% | SR leukemia 101% | RPMI-8226 leukemia 102% | OVCAR-8 ovarian 110% | OVCAR-5 ovarian 106% | OVCAR-4 ovarian 102% | SK-OV-3 ovarian 99.7% | IGROV1 ovarian 115% | OVCAR-3 ovarian 114% | HS 578T breast 113%

CN1c2ccccc2[C@]2(Cc3ccccc3)Cc3ccccc3N[C@H]12
inactive: EKVX NSCLC 114% | SN12C renal 109% | UO-31 renal 73.4% | TK-10 renal 114% | ACHN renal 103% | CAKI-1 renal 112% | A498 renal 113% | CCRF-CEM leukemia 92.2% | MOLT-4 leukemia 90.2% | SR leukemia 91.2% | RPMI-8226 leukemia 98.9% | OVCAR-8 ovarian 106% | OVCAR-5 ovarian 93.8% | OVCAR-4 ovarian 91% | SK-OV-3 ovarian 122% | IGROV1 ovarian 88.8% | OVCAR-3 ovarian 120% | HS 578T breast 110% | NCI/ADR-RES ovarian 107% | T-47D breast 109%

Nc1ncnc2[nH]c(=O)[nH]c12
active: CAKI-1 renal 6.82%
inactive: EKVX NSCLC 83.2% | SN12C renal 90.9% | UO-31 renal 105% | TK-10 renal 99.3% | ACHN renal 98.9% | A498 renal 128% | CCRF-CEM leukemia 125% | MOLT-4 leukemia 138% | SR leukemia 26.1% | RPMI-8226 leukemia 195% | OVCAR-8 ovarian 93.3% | OVCAR-5 ovarian 87.9% | OVCAR-4 ovarian 96.7% | SK-OV-3 ovarian 110% | IGROV1 ovarian 113% | OVCAR-3 ovarian 98.4% | HS 578T breast 144% | NCI/ADR-RES ovarian 107% | T-47D breast 94.2%

CCCCCCCCCCCCCC[n+]1ccc(C(N)=O)cc1
inactive: UO-31 renal 50.7% | ACHN renal 65.6% | CAKI-1 renal 15.6% | A498 renal 52.3% | OVCAR-4 ovarian 32.4% | SK-OV-3 ovarian 34.3% | IGROV1 ovarian 110% | NCI/ADR-RES ovarian 96.1% | T-47D breast 46.9%
active: EKVX NSCLC 1.08% | SN12C renal 8.7% | TK-10 renal -65.2% | CCRF-CEM leukemia 2.78% | MOLT-4 leukemia -34.8% | SR leukemia -15.8% | RPMI-8226 leukemia -41.2% | OVCAR-8 ovarian 1.18% | OVCAR-5 ovarian -4.86% | OVCAR-3 ovarian -27.1% | HS 578T breast -14.5%

COc1ccc2c(c1)sc1nc(-c3ccccc3)c(-c3cccnc3)n12
inactive: EKVX NSCLC 83% | SN12C renal 98.2% | UO-31 renal 95.2% | TK-10 renal 116% | ACHN renal 97.7% | CAKI-1 renal 81.2% | A498 renal 58.4% | CCRF-CEM leukemia 93.1% | MOLT-4 leukemia 86.6% | SR leukemia 86.6% | RPMI-8226 leukemia 79% | OVCAR-8 ovarian 104% | OVCAR-5 ovarian 110% | OVCAR-4 ovarian 88.1% | SK-OV-3 ovarian 108% | IGROV1 ovarian 94.7% | OVCAR-3 ovarian 113% | HS 578T breast 99.7% | NCI/ADR-RES ovarian 96.4% | T-47D breast 93.3%

CCN(CC)CCCC(C)Nc1nc(-c2ccc(OC)cc2)nc2cc(Cl)ccc12 (configuration not stated)
inactive: EKVX NSCLC 70.2% | SN12C renal 58% | UO-31 renal 45% | TK-10 renal 88.8% | ACHN renal 37% | CAKI-1 renal 78.8% | A498 renal 37.4% | CCRF-CEM leukemia 57.9% | MOLT-4 leukemia 37.7% | SR leukemia 51.8% | RPMI-8226 leukemia 55.2% | OVCAR-8 ovarian 76.1% | OVCAR-5 ovarian 65.8% | OVCAR-4 ovarian 68.7% | SK-OV-3 ovarian 91.4% | IGROV1 ovarian 44.3% | OVCAR-3 ovarian 69.6% | HS 578T breast 70.4% | NCI/ADR-RES ovarian 71.3% | T-47D breast 60.2%

Cc1ccc(CC#N)cc1C
inactive: EKVX NSCLC 87.8% | SN12C renal 105% | UO-31 renal 94.4% | TK-10 renal 107% | ACHN renal 94.6% | CAKI-1 renal 45.3% | A498 renal 136% | CCRF-CEM leukemia 128% | MOLT-4 leukemia 93.9% | SR leukemia 89.3% | RPMI-8226 leukemia 134% | OVCAR-8 ovarian 78.3% | OVCAR-5 ovarian 88.8% | OVCAR-4 ovarian 109% | SK-OV-3 ovarian 117% | IGROV1 ovarian 74.9% | OVCAR-3 ovarian 95.4% | HS 578T breast 173% | NCI/ADR-RES ovarian 106% | T-47D breast 98.4%

COc1ccc2c(c1)sc1nc(-c3ccccc3)c(-c3ccsc3)n12
active: A498 renal -7.5% | SR leukemia 6.49% | OVCAR-3 ovarian -51.6% | HS 578T breast 3.75% | NCI/ADR-RES ovarian 9.35%
inactive: EKVX NSCLC 40.8% | SN12C renal 50.2% | UO-31 renal 37.8% | TK-10 renal 46.1% | ACHN renal 54.2% | CAKI-1 renal 27.9% | CCRF-CEM leukemia 23.2% | MOLT-4 leukemia 36.4% | RPMI-8226 leukemia 15.2% | OVCAR-8 ovarian 30.8% | OVCAR-5 ovarian 51.6% | OVCAR-4 ovarian 62.8% | SK-OV-3 ovarian 23.5% | IGROV1 ovarian 31.1% | T-47D breast 57%

COc1ccc2c(c1)C(=O)c1c-2c(OCCN(C)C)nc2cc(OC)c(OC)cc12
inactive: EKVX NSCLC 93.9% | SN12C renal 51.9% | UO-31 renal 46.8% | TK-10 renal 64.2% | ACHN renal 38.3% | CAKI-1 renal 81% | A498 renal 102% | CCRF-CEM leukemia 28.2% | MOLT-4 leukemia 11.6% | RPMI-8226 leukemia 32.2% | OVCAR-8 ovarian 37.2% | OVCAR-5 ovarian 117% | OVCAR-4 ovarian 50.7% | SK-OV-3 ovarian 74.2% | IGROV1 ovarian 35% | OVCAR-3 ovarian 63.9% | HS 578T breast 85.7% | NCI/ADR-RES ovarian 41.8% | T-47D breast 101%
active: SR leukemia 1.83%

Oc1[nH]c2ccc(Cl)cc2c1/C=c1/ccc2c(c1)N=C(c1cc(F)cc(F)c1)N=2
active: OVCAR-3 ovarian 7.12%
inactive: EKVX NSCLC 88.8% | SN12C renal 86.3% | UO-31 renal 75.2% | TK-10 renal 100% | ACHN renal 67.3% | CAKI-1 renal 58.6% | A498 renal 72.5% | CCRF-CEM leukemia 16.6% | MOLT-4 leukemia 12.8% | SR leukemia 13.9% | RPMI-8226 leukemia 74.4% | OVCAR-8 ovarian 77% | OVCAR-5 ovarian 86.8% | OVCAR-4 ovarian 68.5% | SK-OV-3 ovarian 68% | IGROV1 ovarian 53.6% | HS 578T breast 63% | NCI/ADR-RES ovarian 54.2% | T-47D breast 88.4%

COc1ccc(-c2nc3ccccn3c2-c2nnc(-c3cc(OC)c(OC)c(OC)c3)o2)cc1
inactive: EKVX NSCLC 71% | SN12C renal 69.7% | UO-31 renal 77.7% | TK-10 renal 77.9% | ACHN renal 49.4% | CAKI-1 renal 80.1% | A498 renal 48.2% | CCRF-CEM leukemia 88.4% | MOLT-4 leukemia 92.1% | SR leukemia 37.7% | RPMI-8226 leukemia 75.1% | OVCAR-8 ovarian 35.5% | OVCAR-5 ovarian 82.7% | OVCAR-4 ovarian 64.8% | SK-OV-3 ovarian 44.3% | IGROV1 ovarian 87% | OVCAR-3 ovarian 40.4% | HS 578T breast 82.2% | NCI/ADR-RES ovarian 63.7% | T-47D breast 48%

Fc1ccc(-c2nnc(-c3c(-c4ccc(F)cc4)nc4ccccn34)o2)cc1
inactive: EKVX NSCLC 95.3% | SN12C renal 77.2% | UO-31 renal 83.8% | TK-10 renal 102% | ACHN renal 83.2% | CAKI-1 renal 91.1% | A498 renal 62% | CCRF-CEM leukemia 95.4% | MOLT-4 leukemia 100% | SR leukemia 47.3% | RPMI-8226 leukemia 85.1% | OVCAR-8 ovarian 36.7% | OVCAR-5 ovarian 99.9% | OVCAR-4 ovarian 88.8% | SK-OV-3 ovarian 85.3% | IGROV1 ovarian 114% | OVCAR-3 ovarian 90.3% | HS 578T breast 92.4% | NCI/ADR-RES ovarian 67.7% | T-47D breast 62.3%

COc1ccc2c(c1)-c1c(c3cc(OC)ccc3n(CCN(C)C)c1=O)C2=O
active: UO-31 renal -24.7% | TK-10 renal -2.26% | ACHN renal 8.27% | CAKI-1 renal 1.94% | CCRF-CEM leukemia 3.78% | MOLT-4 leukemia 1.5% | SR leukemia -12.4% | RPMI-8226 leukemia -14.9% | OVCAR-8 ovarian 4.46% | OVCAR-4 ovarian -28.3% | IGROV1 ovarian -25.6% | OVCAR-3 ovarian 6.8% | NCI/ADR-RES ovarian -1.87%
inactive: EKVX NSCLC 34.5% | SN12C renal 24.6% | A498 renal 48.6% | OVCAR-5 ovarian 46.3% | SK-OV-3 ovarian 28.7% | HS 578T breast 25.7% | T-47D breast 63.8%

COc1ccc(-c2nnc(-c3c(-c4ccccc4)nc4ncccn34)o2)cc1OC
inactive: EKVX NSCLC 114% | SN12C renal 97.3% | UO-31 renal 79% | TK-10 renal 111% | ACHN renal 88.8% | CAKI-1 renal 103% | A498 renal 117% | CCRF-CEM leukemia 96.7% | MOLT-4 leukemia 93.1% | SR leukemia 81.1% | RPMI-8226 leukemia 94.8% | OVCAR-8 ovarian 99% | OVCAR-5 ovarian 91.7% | OVCAR-4 ovarian 93.1% | SK-OV-3 ovarian 95.9% | IGROV1 ovarian 98.5% | OVCAR-3 ovarian 108% | HS 578T breast 98.3% | NCI/ADR-RES ovarian 101% | T-47D breast 87.2%

O=C(/C(=C/c1ccccc1)CN1CCCCC1)c1ccccc1
active: EKVX NSCLC 6.23% | SN12C renal -47.5% | UO-31 renal -93.8% | TK-10 renal -41.3% | ACHN renal -59.3% | CAKI-1 renal -3.31% | A498 renal -77.1% | CCRF-CEM leukemia 7.4% | MOLT-4 leukemia 3.27% | SR leukemia -12.4% | RPMI-8226 leukemia -6.34% | OVCAR-5 ovarian -66.5% | IGROV1 ovarian -7.89% | OVCAR-3 ovarian -92.7% | NCI/ADR-RES ovarian 4.84%
inactive: OVCAR-8 ovarian 11% | OVCAR-4 ovarian 12% | SK-OV-3 ovarian 31% | HS 578T breast 47.5%

O=C(Nc1nc2ccc(F)cc2s1)c1cc(-c2ccc(F)cc2)n2nc(-c3ccccc3)cc2n1
inactive: EKVX NSCLC 84.1% | SN12C renal 87.5% | UO-31 renal 98.2% | TK-10 renal 113% | ACHN renal 107% | CAKI-1 renal 85.6% | A498 renal 124% | CCRF-CEM leukemia 74.5% | MOLT-4 leukemia 99.7% | SR leukemia 35% | RPMI-8226 leukemia 97.7% | OVCAR-8 ovarian 38.6% | OVCAR-5 ovarian 107% | OVCAR-4 ovarian 17.9% | SK-OV-3 ovarian 86.4% | IGROV1 ovarian 122% | OVCAR-3 ovarian 82.8% | HS 578T breast 73.3% | NCI/ADR-RES ovarian 53% | T-47D breast 75.2%
